From PubChem BioAssay AID489018 (Southern Research Specialized Biocontainment Screening …, 2010)
The whole screen tested about 2,300 compounds, of which about 350 (15%) were called active. Only a sample is shown. Entries with a potency or affinity are not part of this list. Unmarked numbers belong to inactive results. The rule behind the calls is not given here.

Assay: HepG2 cell cytotoxicity, dose response, cytotoxicity control for non-replicating M. tuberculosis project (AID 489018);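 note: HepG2 human liver cells; 100% = vehicle-treated cells and 0% = background signal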
Settings: series mostly up to 20 µM; viability: at the top concentration

Row | SMILES | viability
1 | COc1ccc(C2(O)CCN(CCCCOc3ccccc3)CC2)cc1 | 94.8%
2 | OCC1(CCOc2ccccc2)CCN(Cc2cc(Cl)ccc2O)CC1 | 117%
3 | Clc1cccc(OCCN2CCN(CCOc3cccc(Cl)c3)CC2)c1 | 88.1%
4 | CC(C)Cn1c(N)c(C(=O)COC(=O)c2cnc(Cl)c(Cl)c2)c(=O)n(C)c1=O | 102%
5 | O=C(Oc1cccnc1)c1ccc(Cl)c(Cl)c1 | 103%
6 | CC(=O)c1ccc(-n2cc(-c3ccc(C(C)(C)C)cc3)[n+]3c2SCCC3)cc1 | 100%
7 | Cn1c(=O)c(Oc2ccc(F)cc2)c(O)c2ccccc21 | 95.5%
8 | O=C(Nc1nccs1)c1ccc(COc2ccc(Cl)cc2)o1 | 98.2% [at 5 µM]
9 | COc1cccc(COC(=O)CCNC(=O)c2ccc(Cl)cc2)c1OC | 106%
10 | O=C(Oc1ccccc1)c1ccc(COC(=O)c2cnccn2)cc1 | 99.2%
11 | NC1=NC[C@H](Cc2ccccc2)N1CCCCC1CCCCC1 | 96.8% [at 5 µM]
12 | CCCC(=O)N1CCC(Cc2ccccc2)CC1 | 120%
13 | Cc1ccc(NC(C)C(=O)N/N=C/c2ccc([N+](=O)[O-])s2)cc1 (stereo unspecified) | 82.1%
14 | CC(CN1CCOCC1)OC(=O)c1ccc2c(c1)OCCO2 (stereo unspecified) | 95.4%
15 | CCOc1ccc(C(=O)CCN2CCCCCC2)cc1 | 106% [at 5 µM]
16 | COc1ccc2cc(C(=O)C3CCCN(Cc4ccccn4)C3)ccc2c1 (stereo unspecified) | 74.4%
17 | Cc1ccc(NC(CC(=O)c2ccccc2)C(=O)O)cc1Cl (stereo unspecified) | 99.8%
18 | CC(CN1CCOCC1)OC(=O)c1ccc(Br)cc1 (stereo unspecified) | 80%

Row | SMILES | viability
19 | COc1ccc(C(=O)CCN2CCCCCC2)cc1 | 95%
20 | CC(C)COc1ccc(C(=O)CCN2CCCCC2)cc1 | 94.7%
21 | CC(NC(=O)OCc1ccccc1)c1ccccc1 (stereo unspecified) | 96%
22 | CC(=O)c1cc2c(ccc3ccccc32)oc1=O | 99.2% [at 5 µM]
23 | Cc1c([N+](=O)[O-])cnc(Sc2ccccc2)c1[N+](=O)[O-] | 97.7%
24 | O=C(C/C=N\OCc1ccc([N+](=O)[O-])cc1)Nc1ccccc1 | 99%
25 | Cc1nnc(N/N=C/c2cccc(OCc3ccc(Cl)c(Cl)c3)c2)n1N | 83.2%
26 | O=C(CN1CCC(NC(=O)c2cccc(F)c2)CC1)Nc1ccc(Br)cc1 | 96.4% [at 5 µM]
27 | COc1cccc(NC(=O)c2cnc(SC)nc2)c1 | 106%
28 | CCOC(=O)c1c(C)nc2c3ccccc3ccn12 | 101% [at 5 µM]
29 | COC(=O)c1ccc(N2CCN(CCNC(=O)Nc3ccc(OC)cc3)CC2)cc1 | 104%
30 | COC(=O)COc1ccc2c(=O)c(Oc3ccccc3)c(C)oc2c1 | 98%
31 | O=C(CCSc1ccccc1)N1CCCC1 | 86%
32 | O=C(CCN1CCCCCC1)c1ccccc1 | 105%
33 | Cc1ccc2nc(NC(=O)c3ccccn3)sc2c1 | 91.4%
34 | O=C(Nc1nc(-c2cc(F)ccc2F)cs1)c1ccccn1 | 107% [at 5 µM]
35 | Cc1cnc(NC(=O)c2ccccn2)s1 | 83.2%
36 | O=C(Nc1nccs1)c1ccccn1 | 97%
